# Source: PubChem BioAssay (NCI)
# Compounds without any hit were thinned out: in the full panel of roughly 83,000, 20% have a hit.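 Compound tested at a single concentration for 48 hours in 96-well plates; a percent growth value below 10 was scored as active.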 Unmarked numbers belong to inactive results. The source made the active and inactive calls.
# Experiments:
# Test in all cases: NCI-60 one-dose screen, 48 h (100 = growth as untreated, 0 = no growth, -100 = all killed)
# HCT-15 colon = conditions: 10 µM unless noted
# HT29 colon = conditions: 10 µM unless noted
# SNB-75 CNS = conditions: 10 µM unless noted
# SNB-19 CNS = conditions: 10 µM unless noted
# U251 CNS = conditions: 10 µM unless noted
# PC-3 prostate = conditions: 10 µM unless noted
# SK-MEL-5 melanoma = conditions: 10 µM unless noted
# UACC-62 melanoma = conditions: 10 µM unless noted
# LOX IMVI melanoma = conditions: 10 µM unless noted
# SK-MEL-28 melanoma = conditions: 10 µM unless noted
# SK-MEL-2 melanoma = conditions: 10 µM unless noted
# EKVX NSCLC = conditions: 10 µM
# SN12C renal = conditions: 10 µM unless noted
# UO-31 renal = conditions: 10 µM unless noted
# TK-10 renal = conditions: 10 µM unless noted
# ACHN renal = conditions: 10 µM unless noted
# A498 renal = conditions: 10 µM unless noted
# CCRF-CEM leukemia = conditions: 10 µM
# MOLT-4 leukemia = conditions: 10 µM unless noted
# CAKI-1 renal = conditions: 10 µM unless noted
SMILES,growth (HCT-15 colon),growth (HT29 colon),growth (SNB-75 CNS),growth (SNB-19 CNS),growth (U251 CNS),growth (PC-3 prostate),growth (SK-MEL-5 melanoma),growth (UACC-62 melanoma),growth (LOX IMVI melanoma),growth (SK-MEL-28 melanoma),growth (SK-MEL-2 melanoma),growth (EKVX NSCLC),growth (SN12C renal),growth (UO-31 renal),growth (TK-10 renal),growth (ACHN renal),growth (A498 renal),growth (CCRF-CEM leukemia),growth (MOLT-4 leukemia),growth (CAKI-1 renal)
CCc1c(C)c2ccc(OCC(=O)N=Nc3c(O)[nH]c4ccccc34)c(C)c2oc1=O,-15% (active),-38.6% (active),30.7%,19.2%,-70.8% (active),-9.58% (active),34.2%,22.8%,-37.8% (active),64.8%,32.9%,88.9%,-43% (active),64.8%,61.3%,82.2%,56.9%,10.3%,8.66% (active),–
COc1ccc(-c2cn3ccnc3c(-c3ccc4ncn(C5CCCCC5)c4c3)n2)cc1,21.2%,7.49% (active),-26.3% (active),31.6%,19.1%,4.78% (active),7.7% (active),34.8%,30.4%,52.3%,5.74% (active),43.4%,36.4%,38.5%,81.5%,39%,-12.3% (active),6.73% (active),17.2%,–
N=C(N)N=Nc1ccc(NN=C(N)N)c2ccccc12,110%,99.3%,73.1%,51.7%,35.5%,87.8%,138%,102%,103%,113%,104%,116%,73.2%,69.6%,108%,105%,–,101%,97.1%,–
O=C(CCCC(=O)Nc1ccc(Cn2nnc3cc(Cl)c(Cl)cc32)cc1)Nc1ccc(CN2N=NC3C=C(Cl)C(Cl)=CC32)cc1 (configuration not stated),97.3%,86.5%,70.3%,86.2%,84.2%,60.2%,89.8%,62.3%,78.8%,103%,87.7%,75.6%,89.9%,50.4%,107%,83.8%,78.3%,68.1%,83.2%,–
CC(C)CSc1nc(-c2ccc(F)cc2)c(C#N)c(N2CCCCC2)n1,92.2%,87.6%,100%,104%,93%,82%,94.3%,82.1%,92.9%,94.3%,85.5%,93.4%,105%,95.3%,91.4%,98.8%,–,94.4%,95.3%,–
C[C@@H](c1ccc2c(c1)[nH]c1ccc(Cl)cc12)c1nc2ccccc2[nH]1,96%,98%,62.4%,92%,98.4%,91.3%,95.3%,85.9%,88.2%,112%,108%,92.6%,89.6%,56.6%,136%,96.5%,111%,–,92.4%,–
COc1ccc(C2=C/C(=C\c3ccc(Cl)cc3)C(=O)NN2C(=S)NN)cc1,104%,109%,61.2%,103%,104%,92.3%,97.7%,86.6%,101%,113%,97.3%,94.2%,104%,79.6%,129%,96.5%,99.3%,91.6%,97.8%,–
COc1cc(/C=C/C(=O)/C=C(/C=C/c2ccc(OC(C)=O)c(OC)c2)OB(F)F)ccc1OC(C)=O,15.4%,61.4%,53%,69.4%,33.3%,63%,69.6%,49.6%,20%,66.8%,86.9%,76.1%,42.3%,47%,80.7%,26.5%,–,1.09% (active),3.59% (active),–
Cc1nnc(/N=C2\NC(=O)/C(=C/C=C/c3ccccc3)S2)s1,37%,92.8%,66.5%,53.7%,49.5%,39.2%,44.2%,46.1%,44.3%,59.8%,57.7%,67.1%,66.2%,55.2%,70.3%,50.8%,65.3%,29.8%,43.7%,–
CC1=C(C)C[C@]2(C(=O)O[C@H]3CCCC[C@@H]32)[S@](=O)C1,112%,95.3%,98.4%,105%,98.8%,110%,107%,104%,97.6%,118%,86.3%,109%,102%,91.2%,89.7%,120%,–,105%,105%,–
CCOC(=O)C1=NN(c2ccccc2)C2=NC(=O)/C(=C\c3cn(-c4ccccc4)nc3-c3cc4ccccc4o3)C(=O)N12,101%,98%,94.7%,89.5%,99.4%,88.2%,94.3%,82.3%,95.9%,110%,99.3%,90.2%,94.3%,68.5%,161%,94.8%,112%,95.8%,96.3%,–
COc1ccc(-c2nc(SCC(C)C)nc(Nc3ccc(C)cc3)c2C#N)cc1,84.8%,82.9%,60.6%,78.4%,21.2%,86.1%,86.1%,102%,73.9%,94.6%,107%,72.8%,41.3%,59.7%,43.3%,13.6%,–,52.9%,81.6%,–
CCCC(=O)Nc1ccccc1C(=O)O,95.4%,96.6%,89.4%,106%,89.7%,103%,99%,105%,92.5%,107%,100%,96.4%,109%,91.3%,92.3%,108%,–,104%,98.6%,–
COc1cc(CNC(=O)CCCC/C=C/C(C)C)ccc1OCc1nnc(Nc2ccccc2F)o1,90.1%,89.9%,57.8%,58.6%,84%,72.5%,86.6%,65.5%,83.4%,85.2%,111%,77.1%,70.5%,52.8%,97.7%,56.1%,92.5%,83%,82%,–
N=C(N)N=Nc1ccc(NN=C(N)N)cc1,102%,91.1%,76.4%,94.2%,91.8%,45.9%,94%,90.8%,96.4%,103%,105%,36.3%,89%,53.6%,103%,88.2%,–,96.3%,105%,–
O=C1N/C(=N\c2nnc(-c3ccc(O)cc3)s2)S/C1=C\c1ccccc1O,93.3%,115%,78.5%,93.8%,101%,87%,99.7%,97.6%,93%,106%,103%,101%,93.2%,72.4%,97.9%,97.8%,–,95.8%,100%,–
Cc1c(Cc2ccccc2)c(=O)oc2c(C)c(OCc3n[nH]c(=S)o3)ccc12,75.7%,86.8%,71.4%,85.8%,64.4%,11.2%,83.8%,90.4%,64.5%,110%,101%,79%,67.8%,94.8%,116%,89.2%,67.3%,22.8%,19.8%,–
COc1ccc(-c2nc(SCC(C)C)nc(Nc3ccc(C(=O)O)cc3)c2C#N)cc1,33%,94.7%,88.6%,98.1%,94.8%,82.3%,63.3%,99.3%,88%,25.5%,57.9%,90.7%,102%,92.9%,88.5%,89.5%,–,89.2%,82.7%,–
C=CCSc1nnc(COc2ccc3c(C)c(Cc4ccccc4)c(=O)oc3c2C)o1,104%,98.3%,89.1%,93.4%,99%,93.2%,101%,92.4%,97.6%,117%,95.9%,108%,95.2%,80%,109%,97.5%,110%,95.1%,96%,–
Nc1ccc(N=Nc2ccccc2)c2cc(S(=O)(=O)O)ccc12,104%,94.6%,82.5%,101%,101%,96%,107%,103%,97.7%,118%,91.1%,105%,108%,86.7%,92.9%,104%,–,99.9%,106%,–
COC1=C(OC)C(=O)c2ccccc2C1=O,101%,107%,72.7%,102%,89.9%,82.3%,13.6%,101%,63.4%,101%,107%,97.8%,108%,78.6%,115%,92%,–,61.6%,–,–
NNC(=S)N1N=C(c2cc3ccccc3o2)CC1c1c[nH]c2ccccc12 (configuration not stated),30.4%,34.1%,88.4%,35.5%,36%,29.2%,42.1%,15.4%,26%,40.2%,60.1%,35.2%,56.9%,24%,80.1%,24%,90.2%,7.46% (active),10.2%,–
COc1ccc(/C=C(/C(=O)N2CCCCC2)c2cc(OC)c(OC)c(OC)c2)cc1,26.8%,5.67% (active),-15.6% (active),32%,26%,12.4%,26.8%,36.5%,36.5%,54.1%,28.5%,42.5%,39.2%,48.2%,77.3%,49%,-2.33% (active),14.1%,30.9%,–
COc1ccc(/C=C2\CCCC3=C2N=C2SC=NN2C3c2ccc(OC)c(OC)c2)cc1OC (configuration not stated),34.2%,14.4%,40.1%,68.6%,30.2%,67.9%,30.8%,38.1%,9.24% (active),66%,109%,–,40.7%,40%,60.9%,37.4%,42.8%,7.48% (active),54.7%,32.5%
Cn1c2ccccc2c2ccccc21,107%,104%,85.5%,98.3%,96.5%,105%,105%,101%,95.8%,102%,99.4%,–,107%,75%,97.5%,105%,115%,92.5%,89.7%,101%
